ELG1 DNA repair = blocks ELG1-dependent DNA repair in HEK293T cells; HEK293T ELG1-luciferase reporter, luminescence, 16 h; DNA damage induced by 5-fluorouridine; Potency, µM (top dose mostly 46.1 µM), most hits filed as inhibitors; 330,000 tested, 2.3% active; AID 504467; also: nearly all actives have a fitted effect of over 55% in size
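Step one: seed 2,000 cells per well. Step two: pin-transfer compound or DMSO alongside 5-fluorouridine. Step three: incubate 16 hr, 37 °C, 5% CO2. Step four: add ONE-Glo, wait 30 min, read luminescence.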
KB-V1 cytotox = KB-V1 MDR subline cytotoxicity; KB-V1 MDR cells viability, CellTiter-Glo, 72 h; Potency, µM (series often up to 46.1 µM), hits mostly cytotoxic; 400,000 tested, 3.4% active; AID 1347076; also: nearly all actives have a fitted effect of over 60% in size
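KB-V1, DMEM (no phenol red) + 10% FBS; cpd pin-transferred, titration series; 72 h, 37 degrees C; CellTiter-Glo, luminescence. Data normalized, curve-fit.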
SW480 rerep = inducers of DNA re-replication in SW480 colon cancer cells | SW480 DNA re-replication, Hoechst DNA content imaging, 48 h | Potency, µM (top dose mostly 46.1 µM), hits mostly activators | 340,000 tested, 1.8% active; also: nearly all actives have a fitted effect of over 55% in size
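Treated cells incubate 48 hr (37 C, 5% CO2), are stained 40 min with Hoechst, and nuclear fluorescence is enumerated; a rise in nuclei with high DNA signal marks re-replication.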
KB-3-1 cytotox = KB-3-1 parental cell cytotoxicity | KB-3-1 viability, CellTiter-Glo ATP luminescence, 72 h | Potency, µM (doses to about 46.1 µM), most hits filed as cytotoxic | 400,000 tested, 1.4% active | AID 1347075; also: nearly all actives have a fitted effect of over 60% in size
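Cells are dispensed, compounds pinned in, plates held at 37 °C for 72 h, then CellTiter-Glo is added and luminescence read after 10 minutes. Cell line: parental KB-3-1 in phenol-red-free DMEM, 10% FBS.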
MCF10A rereplic = DNA re-replication induction in MCF 10a cells | MCF 10A DNA re-replication, Hoechst nuclear intensity, 48 h | Potency, µM (highest dose often 46.1 µM), hits mostly activators | 350,000 tested, 2.9% active; also: nearly all actives have a fitted effect of over 50% in size
Hits are given with their value; . = inactive; ? = inconclusive; / = no result given; [ ] = dose if it differs, or a comment. This is a sample that favours compounds with a hit; in the whole collection about 8.2% have one here. Calls follow the shape of the dose curve; as a rule, active = well fitted curve in the direction sought with a large enough effect; inconclusive = small, poorly fitted or top-dose-only effect, or another doubt; inactive = no such curve, though single readings can be large; an effect the other way counts as inactive or inconclusive.

SMILES	ELG1 DNA repair	KB-V1 cytotox	SW480 rerep	KB-3-1 cytotox	MCF10A rereplic
O=c1c2cc(NC(=S)NCCCN3CCC(Cc4ccccc4)CC3)ccc2nc2n1CCCCC2	?	?	?	23µM	.
CCOC(=O)c1c(NC(=O)CSc2cn(CCNC(=O)c3ccccc3F)c3ccccc23)sc2c1CCCC2	/	.	/	.	/
COc1ccccc1C1(CCNC(C)c2cccs2)CCOC(C(C)C)C1 (centres undefined)	?	?	.	.	?
O=C(NCC1CCCCC1)C1CCCN(C(=O)NC2CCCCC2)C1 (centres undefined)	?	4.1µM	.	?	.
CC(NC(=O)c1ccc(F)cc1Cl)C1CC2CCC1C2 (centres undefined)	?	.	.	.	.
CCCCNC(=O)C(NC(=O)c1cccc2ccccc12)C(=O)c1ccccc1 (centres undefined)	/	.	/	.	/
COc1ccc(-c2c(C#N)c(N)nc3c2CCCC3)cc1OC	/	.	.	.	.
NC(N)=N/N=C/c1ccc2cccc(OCc3ccccc3)c2n1	.	.	.[9.22 µM]	16µM	?
O=C(c1ccccc1[N+](=O)[O-])N(CCc1ccccc1)Cc1ccccc1	.	.	.	.	.
CCOC(=O)/C(C#N)=C/c1cc(C)n(-c2ccc(Br)cc2)c1C	.	/	/	/	/
COc1ccc(CC(=O)Nc2nc(-c3ccncc3)cs2)cc1	18µM	.	.	.	.
Cn1c(=O)c2[nH]c(CSCc3ccccc3)nc2n(C)c1=O	/	.	.	.	.
CC(c1ccccc1)N1C(=O)c2cccnc2C1=O (centres undefined)	.	.	.	.	?
COc1ccc(Cl)cc1NC(=O)CN1CCc2ccccc2C1	?	.	.	?	.
CCOC(=O)[C@H]1[C@H]2COc3cc(OC)ccc3[C@@H]2N2C(=O)CN(C)C(=O)[C@@]12C	.	.	.	.	.
COc1cc(/C=C/C(=O)OCC(=O)NCCN2C(=O)CSC2=O)ccc1OCC#N	.	.	?	.	.
COc1ccc(NS(=O)(=O)c2cccc(NC(=O)c3ccc(S(=O)(=O)N4CCCCCC4)cc3)c2)cc1	?	?	.	20.6µM	?
Cc1ccc(Cl)cc1NS(=O)(=O)c1cc2c(cc1F)NC(=O)CC2	/	.	/	.	/
Cc1oncc1-c1csc(-c2ccccc2)n1	?	?	.	.	.
Cc1cccc(NC(=O)/C(C#N)=C/c2ccc[nH]2)c1C	?	.	?	.	.
CC1CCCC=CC2CC(OC(=O)CN(C)C)CC2C(O)C=CC(=O)O1 (centres undefined)	/	?	?	0.0082µM	?
O=c1c2cc(N3CCOCC3)ccc2[nH]c(=S)n1Cc1ccco1	.	13µM	?	.	?
CC(=O)c1c(C)n(-c2ccc(Br)cc2)c2ccc(O)cc12	.	.	.	.	?
O=C(CSC1=NS(=O)(=O)c2ccccc2N1)Nc1ccccc1F	.	.	.	.	.
COc1ccc(C(=O)N/N=C/c2ccc3cccc(OCc4ccccc4)c3n2)cc1	15µM	.	.	?	.
SMILES	ELG1 DNA repair	KB-V1 cytotox	SW480 rerep	KB-3-1 cytotox	MCF10A rereplic
NC(=O)Nc1ccc(/C=C2\C=Cc3ccccc32)cc1	/	.	/	?	/
COC(=O)C1=C(C)N(CCCC(=O)O)C(=O)NC1c1ccccc1OS(=O)(=O)c1ccccc1[N+](=O)[O-] (centres undefined)	/	.	.	.	.
COC(=O)c1ccccc1NC(=O)Cn1cnc2c(cnn2-c2ccccc2)c1=O	.	6.51µM	.	.	.
COc1ccc(NC(=O)C(C)(C)Oc2ccc(Cl)cc2)cn1	.	15µM	.	.	.
O=C(c1c(Cl)nc2sccn12)N1CCN(c2cccc(Cl)c2)CC1	?	?	2.91µM	1.64µM	4.11µM
COc1ccc(N2CCCC2)c(NC(=O)c2ccc([N+](=O)[O-])o2)c1	.	?	?	?	?
Oc1ccc(Cl)cc1-c1cc(-c2ccccc2Cl)[nH]n1	.	?	?	?	.[0.0737 µM]
Cc1ccc(NC(=O)CSc2nnc(COc3ccc(C#N)cc3)n2-c2ccccc2)cc1C	23µM	?	.	.	.
COc1cc(C)ccc1N(CCCN1C(=O)c2cccc3cccc(c23)C1=O)C(=O)c1cccs1	20.6µM	.	?	.	.
O=C(Nc1ccc(F)cc1)c1ccc(-n2cncn2)c([N+](=O)[O-])c1	?	12µM	.	?	.
Cc1cccc2c(=O)cc(C)n(CC(=O)N3CCCCC3)c12	.	16.4µM	.	.	.
NC(=O)c1c(NC(=O)CS(=O)(=O)c2ccc(Cl)cc2)sc2c1CCCC2	/	?	/	.	/
CC(=O)N1CCN(c2ccc(NCc3ccco3)cc2)CC1	?	.	.	.	.
Cc1ccc(NS(=O)(=O)c2ccc(C(=O)N3CCN(c4ccccn4)CC3)cc2)cc1	14.6µM	?	.	?	?
CCCc1cc2c(c(NC(C)=O)n1)c(=O)oc1ccccc12	.	13µM	.	.	.
CCc1ccc(-n2nc(C)c3c(C)cc(=O)n(CC(=O)N(CC)Cc4ccccc4)c32)cc1	/	.	/	.	/
CC(C)Cn1c(=O)c2c(nc3n2CCCN3CCc2ccccc2)n(C)c1=O	?	10µM	.	.	.
Cc1ccc2oc(-c3ccc(C)c(NC(=O)/C=C/c4ccco4)c3)nc2c1	/	.	/	.	/
CN(C)C1=NCCN1CC1CCCCC1	.	.	.	.	.
CCOc1ccccc1NC(=O)CSc1nc2ccccc2nc1N1CCCC1	.	.	?	.	15µM
Cn1c(CSCc2ccc(Cl)cc2)nnc1SCC(=O)Nc1nccs1	?	.	.	.	.
O=C1NC[C@H](CCCCN2C[C@H](Cc3ccc(O)cc3)N(CCc3ccccc3)C(=O)C2=O)N(CCc2ccc(O)cc2)C1=O	/	.	/	.	/
Cn1cc(CNC(=O)C2CCC(=O)N(Cc3ccccc3F)C2)cn1 (centres undefined)	.	.	.	.	.
Cc1ccc(SCCNC(=O)c2ccc(C)c(S(=O)(=O)Nc3cccc(C)c3)c2)cc1	?	?	.	.	.
CCCCS(=O)(=O)Nc1ccc2c(c1)ncn2C1CCCCC1	.	?	.	.	23µM
SMILES	ELG1 DNA repair	KB-V1 cytotox	SW480 rerep	KB-3-1 cytotox	MCF10A rereplic
O=C(NCc1ccncc1)C(=O)NCC(c1ccco1)N1CCN(c2ccccc2F)CC1 (centres undefined)	?	2.31µM	.	.	.
c1ccc2c(c1)ncn2CCOCCOCCn1cnc2ccccc21	.	.	.	.	.
CC(=O)NC1=NC(=O)/C(=C/c2cn(C(C)=O)nc2-c2ccccc2)S1	21µM	?	?	.	?
CN(C)c1ccc(/C=C/c2ccnc3ccccc23)cc1O	/	.	/	.	/
Nc1nc(Nc2ccccc2)nc(NCc2ccco2)c1[N+](=O)[O-]	?	16µM	.	.	?
CCOC(=O)C1CCCN(C(=O)c2sc3nc4n(c(=O)c3c2C)CCC4)C1 (centres undefined)	.	.	.	.	.

Assay outcomes from PubChem BioAssay.
